Source: PubChem BioAssay AID602449 (Sanford-Burnham Center for Chemical Genomics, 2012)
Among all 360,000 compounds or so, about 5,000 (1.4%) were called active. The full list was thinned out, with actives kept by preference. Unmarked numbers belong to inactive results.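 The calls were made as follows: active = inhibition of 50% or more, scaled per plate between neutral and stimulator controls; inactive = the rest.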

Test: blockers of Ca2+-induced mitochondrial swelling – biochemical, isolated mouse mitochondria, absorbance, primary screen (AID 602449);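 also: 0% = DMSO wells given calcium and 100% = 1 mM EGTA wells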
Settings: 30 min, at 10 µM, hits give high values

Row | SMILES | inhibition
1 | Cc1ccc(C)c(NC(=O)COC(=O)Cn2c(C)csc2=O)c1 | -0.7%
2 | Cc1ccc(NS(=O)(=O)c2ccc(F)cc2)nc1 | -0.6%
3 | N#Cc1c(NC(=O)CCCl)sc2c1CCCCC2 | 0.2%
4 | O=C1CCCN1CCCNC(=S)Nc1ccc(F)c(Cl)c1 | 96.1% (active)
5 | CCOC(=O)/C=C/c1ccc(C(F)(F)F)cc1S(=O)(=O)NC(C)(C)C | 2.5%
6 | Cc1cc(C)cc(OCC(=O)NCc2cc(C)nc3ccccc23)c1 | 4.6%
7 | CCCN(CCC)c1c([N+](=O)[O-])c(=O)oc2ccccc12 | -6.7%
8 | OC(C#CCN1CCOCC1)(c1ccccc1)C1CCCCC1 (stereo not given) | -2.4%
9 | CCCN1C2=C(C(=O)CCC2)C(c2ccc(O)c(Br)c2)C2=C1CCCC2=O | 0.7%
10 | COc1cc(C)ccc1OCC(=O)OCC(=O)c1ccc[nH]1 | 0.5%
11 | O=C(CN(c1cccc(Cl)c1)S(=O)(=O)c1ccccc1)NN=C1CCCC1 | 0.3%
12 | CC(=O)Nc1ccc(OCC(O)CN2CCN(c3ccccc3Cl)CC2)cc1 (stereo not given) | -1.1%
13 | CCC(C)(C)NC(=O)CN(C(=O)C(=O)Nc1ccc2c(c1)OCCO2)C(C)(C)CC | -1%
14 | Cc1nc2c(-c3ccccc3)c(C)[nH]n2c(=O)c1Cl | -1%
15 | COc1cc(CNCc2ccc(OC)c3ccccc23)cc(OC)c1OC | 90.9% (active)
16 | O=S(=O)(Nc1ccc(O)c2ccccc12)c1ccc(OC(F)(F)F)cc1 | 34.9%
17 | CC(Sc1nnc(C2CC2)n1C1CC1)C(=O)Nc1ccc(C(N)=O)cc1 (stereo not given) | 0.5%
18 | Cc1cc(=O)cc(C)n1-c1ccc(Cl)c(Cl)c1 | -0.1%
19 | Cc1cc2nc(SCCN3CCOCC3)[nH]c2cc1C | 0%
20 | CCOC(=O)N1CCC(NC(=O)C(NS(=O)(=O)c2ccc3c(c2)CCN3C(=O)CC)C(C)C)CC1 (stereo not given) | -0.2%
21 | O=C(Nc1cccc(-c2cccc(Cl)c2)c1)C1CCN(C2CCC2)CC1 | 65.4% (active)
22 | OC(c1ccccc1)c1nccn1Cc1ccccc1 (stereo not given) | -1.7%
23 | O=C(Nc1ccc(F)cc1)C1CCN(C(=O)c2ccc([N+](=O)[O-])cc2)CC1 | 0.6%

Row | SMILES | inhibition
24 | CNC(=O)c1ccsc1NC(=O)c1ccc(S(=O)(=O)N2CCc3ccccc32)cc1 | 0.6%
25 | Cc1onc(-c2ccccc2)c1C(=O)NNC(=S)NC(=O)c1ccc(F)cc1 | 90.1% (active)
26 | O=C(c1ccc(F)cc1)c1c[nH]c(C(=O)NCc2cccnc2)c1 | 0.8%
27 | O=C(CSc1nnc(-c2cccs2)n1Cc1ccco1)c1ccc2c(c1)OCO2 | -1.2%
28 | CC1(C)OC(=O)C2=C(C[C@@H](C3CC3)O[C@H]2CCc2cccc(Cl)c2)O1 | 1%
29 | COc1ccc(/C=C2/S/C(=N/N=C3\CC4CCC3(C)C4(C)C)NC2=O)cc1 (stereo not given) | -1.3%
30 | CC[C@@H](C)[C@@H](C(=O)N1CCN(C(=O)OC(C)(C)C)CC1)n1cc(CCC(=O)O)nn1 | -0.6%
31 | CN(C)C(CNC(=O)c1cccc(S(=O)(=O)Nc2ccc(Br)cc2)c1)c1ccco1 (stereo not given) | -0.5%
32 | COCCn1c(CN(Cc2ccccc2)Cc2ccccc2)nc2c1c(=O)n(C)c(=O)n2C | 0.9%
33 | CCCCn1c(N)c(N(CCC(C)C)C(=O)COC(=O)c2cccnc2OCC)c(=O)[nH]c1=O | 0.7%
34 | Cc1cc(C(=O)CSc2nc(N)cc(=O)[nH]2)c(C)n1Cc1ccco1 | 64.3% (active)
35 | OCCC1CN(Cc2ccc3nsnc3c2)CCN1C1CCCC1 (stereo not given) | 2.1%
36 | COCCCNC(=O)CN1C(=O)CSc2ccc(S(=O)(=O)N3CCOCC3)cc21 | 2.1%
37 | CS(=O)(=O)N(CC(=O)Nc1ccc(F)cc1)C1CCCCC1 | 1.1%
38 | Cc1ccc(Oc2cc(NC(=O)CCCn3nc(C)c([N+](=O)[O-])c3C)cc([N+](=O)[O-])c2)cc1 | 40.9%
39 | Cc1c(Cl)cccc1NC(=O)[C@@]1(CC(=O)O)CC(/C=C/c2ccccc2)=NO1 | -0.3%
40 | COc1ccc(OCCCC(=O)Nc2nnc(C3CCCO3)s2)cc1 (stereo not given) | 1.4%
41 | O=C(Nc1nnc(SCc2c(Cl)cccc2Cl)s1)c1cccc([N+](=O)[O-])c1 | 91.5% (active)
42 | O=S(=O)(O)c1cc2onnc2c2ccccc12 | 0.1%
43 | O=C(NCc1ccccn1)c1cnc2sccn2c1=O | -2.8%
44 | Cc1cccc(NC(=S)Nc2ccc(Br)cc2)c1 | 96.8% (active)
45 | S=C(NCCCc1ccccc1)Nc1ccc(Br)cc1 | 85.9% (active)
46 | COCCNC(=S)N1CCC(NC(=O)C23CC4CC(CC(C4)C2)C3)CC1 | -2.3%

Row | SMILES | inhibition
47 | CCc1cccc(NC(=O)COC(=O)c2cc(=O)c3ccccc3o2)c1 | 0.9%
48 | CC1(c2ccc3ccccc3c2)NC(=O)NC1=O (stereo not given) | 0.6%
49 | CS(=O)(=O)N(CC(=O)Nc1ccc(Cl)c(Cl)c1)C1CCCCC1 | 61.3% (active)
50 | CC1CN(C(=S)Nc2ccc(S(N)(=O)=O)cc2)CC(C)O1 (stereo not given) | -0.5%
51 | CC(C)c1ccc(C=NNc2ccc([N+](=O)[O-])cn2)cc1 | 7%
52 | Cc1cc(C)c(C(=O)CSc2nc(C)cc(=O)[nH]2)c(C)c1 | 0.6%
53 | CC(C)=CC(=O)Nc1nnc(-c2ccc(F)cc2)s1 | -0.8%
54 | CC(=O)C1C(c2ccc(Cl)cc2)c2c(n[nH]c2C)CC1(C)O (stereo not given) | 1.5%
55 | CCCc1ccc(-c2c(C)sc(NC(=O)c3ccnn3C)c2C#N)cc1 | 99.7% (active)
56 | O=C(NCc1ccc2c(c1)OCO2)C12CC3CC(CC(C3)C1)C2 | 3.7%
57 | C=CCNC(=O)CCCOc1cccc(C)c1 | 1.5%
58 | COc1ncnc2c1N=C1CC(C)(C)CC(N)=C1S2 | 0.5%
59 | CCOc1ccc(S(=O)(=O)N2CCC(C(=O)NCc3ccccn3)CC2)cc1Cl | -0.8%
60 | Nc1nc(SCC(=O)Nc2ccc(Cl)cc2C(F)(F)F)n[nH]1 | 0.2%
61 | O=C(O)CSC(NC(=O)c1cccnc1)(C(F)(F)F)C(F)(F)F | -1.1%
62 | COc1cc(CC(=O)Nc2nc(-c3ccc(F)c(F)c3)cs2)cc(OC)c1OC | 105% (active)
63 | COc1ccc(Cn2c(=O)sc3ccccc32)cc1OC | 72.6% (active)
64 | COC(=O)c1nc(NC(=O)c2ccc(F)cc2)n[nH]1 | 11.4%
65 | CCOc1ccc(OCC(=O)Nc2c3c(nn2C(C)(C)C)CS(=O)(=O)C3)cc1 | 1.2%
66 | N=c1n(Cc2ccc(Cl)cc2)c2ccccc2n1CC(O)c1ccco1 (stereo not given) | 83.7% (active)
67 | CCN(C(=O)CSc1nnc(-c2ccc(OC(F)F)cc2)n1N)C1CCS(=O)(=O)C1 (stereo not given) | -1.1%
68 | COc1cccc(-c2cc3nc(NCc4ccccc4OC)n(C)c(=O)c3s2)c1 | 1.9%
69 | CC(C)(C)c1ccc(SCCc2ccncc2)cc1 | 105% (active)

Row | SMILES | inhibition
70 | CN(C(=O)Nc1ccc(Cl)cc1)n1cnc2ccccc2c1=O | 55.1% (active)
71 | ONC(=Nc1ccc(Cl)cc1)c1ccccc1Cl | 1%
72 | Cc1cccc(NS(=O)(=O)c2cccc(C(=O)NNC(=O)c3ccccc3O)c2)c1 | 6.9%
73 | O=C(Nc1ccc2c(c1)OCCO2)C1CCCC1 | -1.6%
74 | Cc1c2cnn(CC(=O)NCCCN3CC(C)CC(C)C3)c(=O)c2c(C)n1Cc1ccc(Cl)cc1 (stereo not given) | -0.1%
75 | Nc1ncc(CN2CCCC(C(=O)Nc3ccc(-c4ccco4)cc3)C2)cn1 (stereo not given) | -0.6%
76 | CCC(C(=O)NC(C)(C)C)n1c(-c2ccccc2)nc2ccccc21 (stereo not given) | 1.2%
77 | CN(Cc1nc2ccccc2c(=O)[nH]1)Cc1cc(=O)oc2ccc3ccccc3c12 | -0.3%
78 | Cc1c(NC(=O)CCCOc2ccccc2)cccc1[N+](=O)[O-] | 0.1%
79 | CSc1ncccc1C(=O)Nc1nc2ccc(F)cc2s1 | 5.6%
80 | CCCS(=O)(=O)NC(=O)C1(C)CCCN(C(=O)c2ccnc(Cl)c2)C1 (stereo not given) | -0.3%
81 | COc1ccc(-n2c(C)cc(C(=O)CSc3nnc(-c4cccs4)o3)c2C)cc1 | 91% (active)
82 | C/C(=N\N=C(N)N)c1ccc(Cl)cc1 | 2%
83 | Cc1ccc(Nc2nc(CSc3nnc(-c4ccncc4)n3-c3ccccc3C)cs2)cc1 | 2.2%
84 | COc1ccc(S(=O)(=O)N2CCOCC2)cc1NC(=O)CSc1cc(C)ccc1C | -0.5%
85 | CCOC(=O)C1CCCN(S(=O)(=O)c2ccc(-n3cnnn3)c(C)c2)C1 (stereo not given) | 0.9%
86 | O=C1c2ccccc2C(=O)C1C(=O)C1CC1 | -0.9%
87 | S=C(Nc1cccc(Br)c1)N1CCn2cccc2C1c1cccnc1 (stereo not given) | 63.5% (active)
88 | O=C(OCc1nc2ccccc2[nH]1)C1CCCCC1 | -0.1%
89 | COc1ccc(CC(=O)NC2CCSc3ccccc32)cc1OC (stereo not given) | -1.7%
90 | Cn1nc(C(F)(F)F)c(C(=O)Nc2cccc(C(F)(F)F)c2)c1SCc1ccc(Cl)cc1 | 71.2% (active)
